RORgamma inh: qHTS for inhibitors of ROR gamma transcriptional activity | Drosophila S2 Gal4-RORgamma UAS-luciferase reporter, 20 h | Nuclear receptor ROR-gamma (Mus musculus), P51450 | Potency, µM (titrated, usually from 53.6 µM), inactives show at the top dose activity change, negative = inhibition, actives largely listed as inhibitors | hit rate 5.4% among 310,000; also: nearly all actives have a fitted effect of over 60% in size
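Stably transfected Drosophila Schneider cells are the test system, with ROR gamma fused to Gal4 and luciferase under UAS control; luminescence is read after 20 hr of 700 uM copper sulfate induction at ambient temperature.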
DT40 TDP1 no CPT: qHTS for Inhibitors of human tyrosyl-DNA phosphodiesterase 1 (TDP1): qHTS in cells in absence of CPT | hit rate 15% among 420,000 | AID 686978, 2013 | Potency, µM (titrated, usually from 46.2 µM), for inactives: top-dose activity change, negative = growth inhibition, usual class: inhibitors | DT40 Tdp1-/- hTDP1 cells, no CPT, ATP luminescence, 48 h; also: nearly all actives have a fitted effect of over 55% in size
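Cells were dispensed at 400 per well, compounds added by pin tool, plates incubated ≥48 hr at 37 °C, then CellTiter-Glo added for 30 min at room temperature before luminescence reading. Line: DT40 Tdp1-/- complemented with hTDP1; camptothecin omitted.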
VP16 counter: VP16 counterscreen qHTS for inhibitors of ROR gamma transcriptional activity | Potency, µM (doses to about 53.6 µM), for inactives: at the highest dose activity, negative = inhibition, most hits filed as inhibitors | AID 2546, 2010 | Drosophila S2 Gal4-VP16 UAS-luciferase, luminescence, 20 h | hit rate 3.5% among 310,000;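 also: Gal4-VP16 expression switched on by copper sulfate through the metallothionein promoter; nearly all actives have a fitted effect of over 50% in size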
TDP1 inh: qHTS Assay for Inhibitors of Tyrosyl-DNA Phosphodiesterase (TDP1) | Potency, µM (top dose mostly 130 µM), for inactives: at the top dose activity change, negative = inhibition, usual class: inhibitors | recombinant TDP1, AlphaScreen DNA substrate cleavage | Tyrosyl-DNA phosphodiesterase 1 (Homo sapiens), Q9NUW8 | hit rate 0.28% among 350,000; also: nearly all actives have a fitted effect of over 40% in size
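AlphaScreen read-out: signal falls as enzyme removes the 3' tyrosine-FITC from a 5'-biotinylated DNA oligo (15 nM, 5 min, RT). Enzyme was E. coli-made recombinant Tdp1 at 1 nM, exposed to compound for 15 min beforehand; beads 10 ug/ml, 10 min.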
DT40 TDP1 CPT: qHTS for Inhibitors of human tyrosyl-DNA phosphodiesterase 1 (TDP1): qHTS in cells in presence of CPT; Potency, µM (series often up to 46.2 µM), for inactives: at the top dose activity change, negative = growth inhibition, most hits filed as inhibitors; chicken DT40 Tdp1-/-;hTDP1 cells + 20 nM CPT, ATP luminescence, 48 h; hit rate 12% among 420,000; also: nearly all actives have a fitted effect of over 55% in size
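Cell growth measured by CellTiter-Glo luminescence after a minimum 48 h, 37 C compound exposure with 20 nM CPT in Tdp1-knockout DT40 cells stably expressing hTDP1, seeded 400/well; qHTS titration format.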
* hit, by the source's call; ! = a repeat was not active. The list is not random: actives were taken first. Their share in the collection is about 19%. Calls follow the shape of the dose curve; as a rule, active = well fitted curve in the direction sought with a large enough effect; inconclusive = small, poorly fitted or top-dose-only effect, or another doubt; inactive = no such curve, though single readings can be large; an effect the other way counts as inactive or inconclusive. % is scaled to controls: 0 for no effect and ±100 for the full control effect; potency is read from the fitted curve at half-maximal effect.

For CCN(CC)CCCNC(=O)c1oc2c(c1C)-c1nn(Cc3ccc(Cl)cc3)cc1CC2 the results were DT40 TDP1 no CPT 18.4µM*, TDP1 inh 2.6% and DT40 TDP1 CPT inconclusive.
Screening Cc1ccc(NC(=O)CN2C(=O)N/C(=C\c3cccn3-c3cccc(C(=O)O)c3)C2=O)cc1 returned RORgamma inh 13.8%, DT40 TDP1 no CPT -28.1%, VP16 counter 6.0%, TDP1 inh 2.82µM* and DT40 TDP1 CPT 3.3%.
CCc1ccc(N2CC(C(=O)N3CCN(c4ccccn4)CC3)CC2=O)cc1 (configuration not stated) was read as DT40 TDP1 no CPT inconclusive, TDP1 inh 0.3% and DT40 TDP1 CPT inconclusive.
For CSc1cnn(Cc2ccccc2)c(=O)c1SCc1ccccc1 the results were RORgamma inh 0.562µM*, DT40 TDP1 no CPT inconclusive, VP16 counter 2.51µM*, TDP1 inh -0.6% and DT40 TDP1 CPT inconclusive.
Screening Cc1onc(-c2c(Cl)cccc2Cl)c1/C(N)=N/OC(=O)C(C)(C)C returned RORgamma inh 39.4%, DT40 TDP1 no CPT 3.9%, VP16 counter 1.1%, TDP1 inh -7.6% and DT40 TDP1 CPT 3.0%.
O=C(Cn1cncn1)N/N=C/c1cc([N+](=O)[O-])ccc1O was read as RORgamma inh 8.91µM*, DT40 TDP1 no CPT 1.8%, VP16 counter -15.0%, TDP1 inh 9.9% and DT40 TDP1 CPT 4.9%.
`O=C(COc1ccc(Cl)cc1Cl)OCC(=O)N1CCCc2ccccc21` gave RORgamma inh inconclusive, DT40 TDP1 no CPT -0.3%, VP16 counter -12.3%, TDP1 inh -4.4% and DT40 TDP1 CPT -9.2%.
For O=C(Nc1ccc(N2C(=O)C3CCCCC3C2=O)cc1Cl)c1cccs1 (configuration not stated) the results were RORgamma inh inconclusive, DT40 TDP1 no CPT -1.9%, VP16 counter -9.7%, TDP1 inh -2.7% and DT40 TDP1 CPT -8.5%.
Screening COc1ccc(-c2cc3c(=O)n(CC(=O)NCCCN4CCC(N5CCCCC5)CC4)ncn3n2)cc1 returned RORgamma inh -21.1%, DT40 TDP1 no CPT inconclusive, VP16 counter -2.2%, TDP1 inh 1.8% and DT40 TDP1 CPT 14.6µM*.
Screening CC1CCN(S(=O)(=O)c2ccc3c(c2)N(CC(=O)NCCCN2CCCC(C)C2)C(=O)CS3)CC1 (configuration not stated) returned RORgamma inh -0.4%, DT40 TDP1 no CPT 14.6µM*!, VP16 counter -10.8%, TDP1 inh 2.2% and DT40 TDP1 CPT 14.6µM*!.
Screening O=C(N/N=C\C=C\c1ccco1)c1cc(-c2ccc3ccccc3c2)n[nH]1 returned RORgamma inh 2.24µM*, DT40 TDP1 no CPT inconclusive, VP16 counter 1µM*, TDP1 inh -5.7% and DT40 TDP1 CPT inconclusive.
Screening CC(C)CCN(CC(=O)NCc1ccc(F)cc1)S(=O)(=O)c1ccccc1F returned RORgamma inh 12.6%, DT40 TDP1 no CPT inconclusive, VP16 counter -5.4% and DT40 TDP1 CPT 23.1µM*.
Cc1ccc([C@H]2C[C@H](n3cc(C4CC4)nn3)[C@@H](O)CN2CC2CCCCC2)cc1 was read as DT40 TDP1 no CPT 18.4µM* and DT40 TDP1 CPT inconclusive.
`Cc1cccc(C)c1N1CCN(CCn2c(=S)[nH]c3ccccc3c2=O)CC1` gave RORgamma inh 10µM*, DT40 TDP1 no CPT -26.0%, VP16 counter inconclusive and DT40 TDP1 CPT inconclusive.
For O=c1cc(Cl)[nH]n(-c2ccccc2)c1=O the results were RORgamma inh -5.2%, DT40 TDP1 no CPT 4.6%, VP16 counter 0.1% and DT40 TDP1 CPT -1.8%.
CCCCCCn1c(=O)n2n(c1=O)C[C@]1(OC(=O)Nc3c(C)noc3C)CN(S(=O)(=O)c3ccc(C)cc3)C[C@]1(O)C2 was read as DT40 TDP1 no CPT 20.6µM* and DT40 TDP1 CPT inconclusive.
For O=C(Nc1ccccc1Sc1ccccc1)c1cnn2c1NC(=C1CC1)C=C2C(F)F the results were DT40 TDP1 no CPT inconclusive and DT40 TDP1 CPT 15.8µM*.
Screening COc1cc(/C=C/C(=O)OCC(=O)Nc2ccc(Cl)cn2)ccc1O returned DT40 TDP1 no CPT -22.3%, TDP1 inh 28.2µM* and DT40 TDP1 CPT -28.8%.
